Results on eight compounds are retold here after PubChem BioAssay (NCI).

Common to all, as to assay: NCI-60 one-dose screen, 48 h (100 = growth as untreated, 0 = no growth, -100 = all killed)
What all share (settings): 10 µM unless noted

Experiment [1] relates to HCT-15 colon.
Experiment [2] deals with HT29 colon.
Experiment [3] deals with SNB-75 CNS.
Experiment [4] has as its system SNB-19 CNS.
Experiment [5] concerns U251 CNS.
Experiment [6] deals with PC-3 prostate.
The test system of experiment [7] is SK-MEL-5 melanoma.
Experiment [8] relates to UACC-62 melanoma.
Experiment [9] deals with LOX IMVI melanoma.
Experiment [10] relates to SK-MEL-28 melanoma.
Experiment [11] has as its system SK-MEL-2 melanoma.
Experiment [12] concerns SN12C renal.
For experiment [13], the system named is UO-31 renal.
Experiment [14] deals with TK-10 renal.
Experiment [15] has as its system ACHN renal.
Experiment [16] relates to CAKI-1 renal.
Experiment [17] has as its system CCRF-CEM leukemia.
The test system of experiment [18] is MOLT-4 leukemia.

About 83,000 compounds went through this panel and 20% of them were active in at least one assay; those are over-represented in the sample as a whole.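 Cell lines were cultured in 96-well plates, exposed to a single compound concentration, and assessed for percent growth 48 hours later.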 Unmarked numbers belong to inactive results. Calls of active or inactive are those of the source. How the source made its calls: active means growth percent below 10; inactive means the rest.

For the compound `COc1ccc(-c2nc3sccn3c2-c2ccnc(NCCCNS(=O)(=O)c3ccc(F)cc3)n2)cc1`, the growth is 2.92% (active) in experiment [1]; 20% in experiment [2]; 40.4% in experiment [3]; 42.6% in [4]; 26.1% in experiment [5]; 21.1% in experiment [6]. Further, the growth in experiment [7] is -59.6% (active); in experiment [8], -34.4% (active); in experiment [9], 6.15% (active); in [10], 11.5%; in [11], -0.52% (active); in experiment [12], 14.3%. The growth in experiment [13] was 4.56% (active); in [14] it was 52.9%; in [15], 2.12% (active); in [16] it was 21.8%; in experiment [17] it was 9.5% (active); in [18] it was 6.65% (active).

In the case of `CCNC(=O)CCCCC(=O)c1c(C)[nH]c(/C=C2\N=C(c3ccc[nH]3)C=C2OC)c1C`, the growth in experiment [1] is -39.8% (active); in experiment [2] it was -100% (active); in experiment [3], -12.6% (active); in experiment [4] it was 54.5%; in experiment [5], 1.75% (active); in experiment [6], -42.2% (active). In addition, the growth in experiment [7] is 48%; in [8] it was 61.5%; in experiment [9] it was -56.9% (active); in [10], 51.9%; in experiment [11], 40.8%; in experiment [12], 23.3%. Moreover, the growth was -100% (active) in [13]; -61.6% (active) in [14]; -3.69% (active) in [15]; -29.9% (active) in experiment [16]; 42.2% in [17]; 79.8% in experiment [18].

As for `CC(=O)OC[Si](C)(C)c1ccccc1`, the growth in [1] is 99.7%; in experiment [2], 105%; in [3], 89.8%; in experiment [4] it was 102%; in experiment [5] it was 93.7%; in [6], 95.8%. The growth in experiment [7] is 97.3%; in [8], 102%; in [9], 103%; in experiment [10], 98.2%; in [11], 126%; in [12], 99.6%. Besides, the growth is 94.9% in [13]; 107% in experiment [14]; 106% in [15]; 92.1% in experiment [16]; 108% in [17]; 112% in experiment [18].

`COc1ccc(-c2nc3sccn3c2-c2ccnc(NCCNS(=O)(=O)c3ccc(C(F)(F)F)cc3)n2)cc1`: the growth in [1] is 9.19% (active); in experiment [2], 14.5%; in experiment [3] it was 29.5%; in [4], 34.2%; in experiment [5], 15.4%; in experiment [6], 9.86% (active). Besides, the growth was -94.1% (active) in [7]; 0.0074% (active) in [8]; 2.4% (active) in experiment [9]; 13.9% in [10]; -27.8% (active) in experiment [11]; 17.3% in [12]. The growth in experiment [13] was 19%; in [14], 30.2%; in [15] it was 3.82% (active); in [16] it was 17%; in [17] it was 9.58% (active); in [18], 0.208% (active).

For the compound `c1ccn2nnnc2c1`, the growth in [1] was 99.8%; in experiment [2] it was 98.9%; in experiment [3], 106%; in [4], 106%; in experiment [5], 92.7%; in [6], 97.6%. Also, the growth in experiment [7] was 103%; in [8], 105%; in [9], 91.9%; in experiment [10], 106%; in experiment [11], 104%; in experiment [12] it was 92.7%. In addition, the growth in experiment [13] was 94.5%; in experiment [14], 96.4%; in experiment [15], 111%; in experiment [16], 97.9%; in experiment [17], 99.7%; in experiment [18], 101%.

As to `COc1ccc(S(=O)(=O)NCCNc2nccc(-c3c(-c4ccccc4)nc4sccn34)n2)cc1`, the growth in experiment [1] is 19.4%; in [2] it was 25.4%; in experiment [3], 21.8%; in [4], 39.3%; in [5], 32.7%; in experiment [6] it was 23.1%. The growth in experiment [7] was -80% (active); in experiment [8], 24.8%; in [9] it was 18.8%; in experiment [10], 31.3%; in experiment [11], 2.98% (active); in experiment [12] it was 27.5%. The growth in experiment [13] was 18.6%; in experiment [14], 47%; in experiment [15] it was 10.3%; in experiment [16], 18.3%; in [17], 22.8%; in experiment [18], 5.16% (active).

For the compound `Cc1cccc(-n2c(C)nc3ccc(NC(=O)NCCCl)cc3c2=O)c1`, the growth is 93.8% in experiment [1]; 106% in experiment [2]; 77.5% in experiment [3]; 101% in [4]; 100% in experiment [5]; 93.5% in experiment [6]. In addition, the growth in experiment [7] was 102%; in [8] it was 103%; in experiment [9], 95.6%; in experiment [10] it was 113%; in experiment [11], 114%; in [12], 107%. The growth in experiment [13] is 94.2%; in [14] it was 99.6%; in [15] it was 111%; in [16], 97.6%; in experiment [17], -43.7% (active); in experiment [18], 105%.

As for `O=C1N=C(c2c(-c3[nH]c(=O)c4ccc(Br)cc4c3O)c(O)c3ccccc3c2O)C(=O)c2cc(Br)ccc21`, the growth is -36.3% (active) in experiment [1]; 25.7% in [2]; -35.8% (active) in experiment [3]; 4.13% (active) in experiment [4]; -57.9% (active) in experiment [5]; -60.5% (active) in experiment [6]. Moreover, the growth in experiment [7] was -9.06% (active); in experiment [8] it was -48.9% (active); in experiment [9], -67.5% (active); in [10], -47.8% (active); in [11], -14.7% (active); in [12], -75.4% (active). The growth was -65% (active) in experiment [13]; -39% (active) in experiment [14]; -54% (active) in [15]; -72% (active) in experiment [16]; 25.3% in experiment [17]; 31% in experiment [18].
